# Assay results published in PubChem BioAssay.
# Active and inactive are the calls of the source. Unless noted, how the calls were made is not given here.
# Key:
# [1] = kinase inhibitors against Plasmodium liver-stage infection, cell-based, known kinase inhibitor set, luminescence, hepatoma host viability (AID 624392); details: Plasmodium liver stage in hepatoma cells, luciferase luminescence, concentration not given here; liver cell % of control: measured here: host liver cell viability; parasite % of control: stronger effect = lower value;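 further: infected cells incubated roughly two days before readout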
# [2] = modulators of glucocorticoid suppression of NF-kB, cell-based, luciferase, IL-1B stimulus, dexamethasone (AID 624486); details: NF-kB luciferase reporter, IL-1B + dexamethasone, luminescence; percent of negative control (+Dex): actives lie on both sides, concentration not given here; z-score: measured here: IL-1B alone, no Dex;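 on percent of negative control (+Dex): 100% = mean signal of vehicle control wells on the plate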
# [3] = kinase inhibitors altering Pseudomonas killing of worms, whole organism (AID 651566);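 further: tested at 14 µM; sign flipped so higher z means a lower ratio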; details: C. elegans killed by P. aeruginosa, survival ratio
# [4] = activators of macrophage pro-inflammatory response, cell-based, murine, luminescence (AID 652131); details: murine macrophage pro-inflammatory reporter, stronger effect = higher value
# [5] = target: Cellular tumor antigen p53 (Homo sapiens) (UniProt P04637); experiment: kinase inhibitors altering GFP-p53 stability in HPV16-positive cells, imaging, known kinase inhibitor set, EGFP/DsRed ratio (AID 1053116); details: stronger effect = higher value; EGFP object count: measured here: GFP-p53 positive objects count;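 further: cells exposed to compounds for 24 h at 37 °C before reading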
# Sequence of Cellular tumor antigen p53 (Homo sapiens) (P04637 whole entry, looked up): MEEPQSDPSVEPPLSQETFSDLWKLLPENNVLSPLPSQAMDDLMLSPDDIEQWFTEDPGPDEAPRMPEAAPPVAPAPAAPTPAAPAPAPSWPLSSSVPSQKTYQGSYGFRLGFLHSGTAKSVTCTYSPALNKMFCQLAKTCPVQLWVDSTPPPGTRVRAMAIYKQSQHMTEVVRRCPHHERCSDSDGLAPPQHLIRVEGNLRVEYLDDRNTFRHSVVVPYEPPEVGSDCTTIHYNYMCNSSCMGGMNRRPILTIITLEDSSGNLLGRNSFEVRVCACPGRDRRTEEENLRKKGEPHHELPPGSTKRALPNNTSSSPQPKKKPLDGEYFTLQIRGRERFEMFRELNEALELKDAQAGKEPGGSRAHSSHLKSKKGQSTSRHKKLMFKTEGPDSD
# [6] = IRF3 reporter activation in THP-1 macrophages, cell-based, PMA-stimulated THP-1, luminescence (AID 1053176); details: PMA-differentiated THP-1, IRF3 reporter luminescence; stronger effect = higher value
# [7] = survival rescue of mitochondrial mutant cells in low glucose, primary screen, MELAS cybrids, Rieske KO mouse fibroblasts, CellTiter-Glo (AID 1508586;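 active means mean z-score across replicates of 1.96 or higher in either the MELAS or the Rieske mutant cell line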;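 further: z relative to plate mean and SD of compound and empty wells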)
# [8] = MELAS cybrid survival, CellTiter-Glo 48 h, stronger effect = higher value
# [9] = Rieske KO mouse fibroblast survival, CellTiter-Glo 72 h
Structure (SMILES),liver cell % of control [1] [%],parasite % of control [1],percent of negative control (+Dex) [2],z-score [2],z-score [3],z-score [4],EGFP object count [5],EGFP/DsRed ratio [5],fraction signal [6],"z-score [7, 8]","z-score [7, 9]"
Fc1cccc(COc2ccc(Nc3ncnc4sc(-c5ccco5)cc34)cc2Cl)c1,85.8,129% (inactive),89% (inactive),-0.11,0.87 (inactive),-0.392 (inactive),4.5,0.122 (inactive),-0.0105 (inactive),-0.906 (inactive),-0.52
CCN(CC)S(=O)(=O)c1ccc(OC)c(Nc2ncc(-c3ccccc3)o2)c1,168,80% (inactive),91% (inactive),0.485,-0.36 (inactive),-0.177 (inactive),3,0.245 (inactive),-0.012 (inactive),-0.446 (inactive),-0.197
FC(F)(F)CNc1nccc(-c2cnn3ncccc23)n1,95.3,264% (inactive),33.5% (active),-6.74,-1.18 (inactive),-1.22 (inactive),2,0.0558 (inactive),-0.0105 (inactive),0.365 (inactive),-0.533
N#Cc1ccc2c(-c3ccnc(NC4CC4)n3)c(-c3ccc(F)cc3)nn2c1,122,87.3% (inactive),106% (inactive),0.525,-0.52 (inactive),2.06 (inactive),0.5,0.00284 (inactive),0 (inactive),-0.69 (inactive),-0.125
CN(C)C(=O)O[C@H]1CN[C@H](C#Cc2cc3ncnc(Nc4ccc(OCc5cccc(F)c5)c(Cl)c4)c3s2)C1,97.6,127% (inactive),92% (inactive),-0.215,0.225 (inactive),-0.738 (inactive),2,0.131 (inactive),0.001 (inactive),-0.153 (inactive),-0.193
O=C1N=c2ccc(N=Cc3c(O)[nH]c4ccccc34)cc2=N1,79.5,117% (inactive),86% (inactive),-0.205,-0.24 (inactive),1.12 (inactive),5.5,0.268 (inactive),-0.0005 (inactive),1.49 (inactive),-0.0625
Fc1ccc(Nc2nccc(-c3c(-c4ccc(C(F)(F)F)cc4)nn4ncccc34)n2)cc1F,121,125% (inactive),94.5% (inactive),0.25,0.135 (inactive),-0.216 (inactive),5.5,0.0976 (inactive),0.008 (inactive),-0.717 (inactive),-0.174
CC1=C(C(=O)Nc2ccc3[nH]ncc3c2)C(c2ccc(F)cc2)N=C(c2ccc(C(F)(F)F)nc2)N1 (centres undefined),102,138% (inactive),86% (inactive),-1.21,0.02 (inactive),0.13 (inactive),2,0.0614 (inactive),-0.004 (inactive),-0.75 (inactive),-0.3
O=C(Nc1n[nH]c2cc(-c3ccc(F)cc3)ccc12)C1CC1,152,140% (inactive),115% (inactive),1.05,0.27 (inactive),0.642 (inactive),3,0.145 (inactive),-0.001 (inactive),-1.18 (inactive),-0.329
COc1cc2ncn(-c3cc(OCc4ccccc4C(F)(F)F)c(C(C)=O)s3)c2cc1OC,97.8,91.8% (inactive),82.5% (inactive),-0.63,-0.4 (inactive),-0.463 (inactive),5,0.118 (inactive),0.002 (inactive),-0.657 (inactive),0.0101
COc1cc(Nc2ncc3c(C)nc(-c4cccc(Oc5ccccc5)c4)n3n2)cc(OC)c1OC,92.5,147% (inactive),77% (inactive),-1.34,0.075 (inactive),-0.606 (inactive),8.5,0.0854 (inactive),0 (inactive),0.38 (inactive),0.0156
COc1ccc2ncn(-c3cc(O[C@H](C)c4ccccc4C(F)(F)F)c(C(N)=O)s3)c2c1,75.6,88.3% (inactive),75% (inactive),-2.76,0.355 (inactive),-1.54 (inactive),7.5,0.176 (inactive),0.0035 (inactive),-0.00963 (inactive),0.29
NS(=O)(=O)c1ccc(N=Nc2c(O)[nH]c3ccc(C(=O)NCCc4cnc[nH]4)cc23)cc1,82.2,110% (inactive),85.5% (inactive),-0.045,-1.15 (inactive),-0.108 (inactive),7.5,0.141 (inactive),-0.0145 (inactive),0.0573 (inactive),-0.291
Oc1cccc(-c2nc(-c3ccccc3)[nH]c2-c2ccncc2)c1,111,13.2% (active),124% (inactive),1.75,0.81 (inactive),1.63 (inactive),2.5,0.0183 (inactive),0.0025 (inactive),-0.947 (inactive),-0.653
